Assay results as given in PubChem BioAssay AID485317 (Broad Institute, 2010).
Screen size: about 290,000 compounds; about 11,000 (3.8%) were called active.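 Rule for the calls: active = mean replicate inhibition above about 79%, with every replicate also reaching it (limit read from the data); inconclusive = only one of the two criteria met; inactive = mean below limit and not every replicate reaching it.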 Shown is part of a subset that was picked to be rich in actives.

molecular target: FAD-linked sulfhydryl oxidase ALR (Homo sapiens) (UniProt P55789); experiment: inhibitors of human ALR sulfhydryl oxidase, primary screen, biochemical, H2O2 detection, HRP-luminol luminescence, single point (AID 485317); conditions: purified ALR, DTT oxidation, active compounds read high, concentration not given here
Sequence (P55789 whole entry, looked up): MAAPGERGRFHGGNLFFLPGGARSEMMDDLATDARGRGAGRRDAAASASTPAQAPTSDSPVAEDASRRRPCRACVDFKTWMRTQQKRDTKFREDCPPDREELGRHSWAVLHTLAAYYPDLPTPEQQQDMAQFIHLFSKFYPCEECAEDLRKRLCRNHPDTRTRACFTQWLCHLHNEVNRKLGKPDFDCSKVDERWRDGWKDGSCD

SMILES	inhibition
COc1cc(/C=N/Nc2ccc(C)cc2)cc(Br)c1O	98.4% (active)
Cc1ccsc1C(=O)N[C@@H](C)c1nnc2ccccn12	-3.18% (inactive)
CCN(C(=O)CSc1ncnc2c1cnn2-c1ccccc1)C1CCS(=O)(=O)C1 (stereo not given)	8.44% (inactive)
O=C(OCC(=O)N1CCCCCC1)c1ccc(Cl)nc1	8.08% (inactive)
C/C(CC(=O)Nc1ccc(N(C)C)cc1)=N\NC(=O)c1ccccc1F	87.2% (active)
Cc1nccn1CC(=O)N/N=C/c1ccc(O)c(O)c1	99.4% (active)
O=C(c1cccs1)N1CCC(c2nc3ccccc3s2)CC1	98.7% (active)
O=C(COC(=O)c1c2c(nc3ccccc13)/C(=C\c1cccs1)CCC2)Nc1ccccc1Cl	-2.03% (inactive)
COc1ccc(NC2CCCN(C(=O)c3ccncc3)C2)cc1 (stereo not given)	95.8% (active)
Brc1ccc(CSc2ccc(-c3ccco3)nn2)cc1	98.2% (active)
Cc1cccc(NC(=O)CSc2nc3c(c(=O)[nH]2)CCCC3)c1C	-5.33% (inactive)
N#CCN(C(=O)COC(=O)C1CC2CCCC(C1)C2=O)c1ccccc1 (stereo not given)	-1.07% (inactive)
CCOc1ccc(C(C)=O)cc1COC(=O)CNC(=O)c1cccs1	-1.95% (inactive)
O=C1C=C(c2cccc(Cl)c2O)C[C@@H](c2ccc(F)cc2)C1	19.8% (inactive)
C=CCn1c(SCc2cccc(F)c2)nc2cc(C(=O)N3CCC(C(N)=O)CC3)ccc2c1=O	82.8% (active)
COc1ccccc1C(=O)OCC(=O)Nc1cccc(S(=O)(=O)NC2=NCCCCC2)c1	14.6% (inactive)
O=C(c1cc(-c2ccc(Cl)cc2)on1)N1CCN(c2ccccc2)CC1	4.35% (inactive)
CCCCCOc1ccc(CSC2=NCCN2)cc1[N+](=O)[O-]	98.8% (active)
O=C1N=C(N2CCCC2)S/C1=C\c1cccc(Br)c1	8.82% (inactive)
COc1ccc(-c2nnc(SCC(=O)Nc3cccnc3Cl)n2C)cc1	-3.14% (inactive)
Cc1noc(C)c1NC(=O)Nc1cccc2c1O[C@H](CN(C)S(=O)(=O)c1c(C)noc1C)[C@@H](C)CN([C@H](C)CO)C2=O	1.87% (inactive)
CC(=N\NC(=O)c1cc(Br)ccc1O)/C(=N/O)C(=O)Nc1ccccc1	85.8% (active)
C=CCn1c(-c2sc(-c3ccccc3)nc2C)n[nH]c1=S	8.68% (inactive)

SMILES	inhibition
COC(=O)c1c(NC(=O)c2cccs2)sc2c1CCCC2	-1.37% (inactive)
COc1ccc(/C=N/NC(=O)c2cccc(C(F)(F)F)c2)cc1	-3.29% (inactive)
CCc1noc(C)c1C(=O)Nc1nc(-c2ccccc2)cs1	-1.08% (inactive)
COC(=O)c1sc(-c2ccc(C(C)(C)C)cc2)cc1NC(=O)/C=C/C(=O)O	98.3% (active)
O=C(NNc1ccccn1)c1ccc(Cl)nc1	91.6% (active)
COc1ccc(-c2onc3ccc(C(C)=O)cc23)cc1	-6.5% (inactive)
COCC(=O)Nc1ccc(Br)cc1	-12.4% (inactive)
NS(=O)(=O)c1ccc(CNC(=O)c2cccc(S(=O)(=O)N3CCc4ccccc43)c2)cc1	-5.92% (inactive)
O=C(OCCN1C(=O)c2ccccc2C1=O)[C@@H]1CC(O)CN1S(=O)(=O)c1ccccc1[N+](=O)[O-] (stereo not given in full)	-2.79% (inactive)
CC(=O)c1c(C)[nH]c(C(=O)CN2C(=O)NC(C)(C)C2=O)c1C	0.194% (inactive)
Cc1ccc(OCC(=O)Nc2ccccc2C(=O)NC2CC2)cc1	-2.04% (inactive)
CCc1nnc(NS(=O)(=O)c2ccc(NS(=O)(=O)c3ccccc3)cc2)s1	35.6% (inactive)
COc1ccc(C2=NOC(Cn3nc(C(=O)NCc4ccc5c(c4)OCO5)cc3-c3ccccc3)C2)cc1 (stereo not given)	-0.145% (inactive)
COc1ccc(NC(=O)C(=O)NCC(c2ccco2)N2CCc3ccccc3C2)cc1 (stereo not given)	-1.35% (inactive)
CCOc1ncccc1C(=O)OCC(=O)N1c2ccccc2CC1C (stereo not given)	2.2% (inactive)
Cc1cc(NC(=O)CSc2nc(=O)cc(N)n2-c2ccc(F)cc2)no1	-1.5% (inactive)
CC[N+](C)(CC)CCC[n+]1c(-c2ccccc2)c2cc(N)ccc2c2ccc(N)cc21	90.7% (active)
Cc1ccc(NC(=O)COC(=O)C2CC2)cc1S(=O)(=O)N1CCOCC1	3.43% (inactive)
Cc1cc(NC(=O)CCS(=O)(=O)c2ccc(F)cc2)no1	-5.46% (inactive)
COc1cc(/C=N/O)cc(Br)c1OCc1cccc(Cl)c1	-0.717% (inactive)
CC(=O)Nc1cccc(-c2csc(Nc3cccc(C)n3)n2)c1	-4.7% (inactive)
COc1ccc(NS(=O)(=O)c2ccc(C)c(C(=O)N(C)Cc3ccc(OC)cc3OC)c2)cc1	-17.9% (inactive)
O=C(COC(=O)CSc1ccccc1)Nc1ccc(F)cc1F	0.233% (inactive)

SMILES	inhibition
O=C(CN1C(=O)CSc2ncccc21)N1CCOCC1	-36.7% (inactive)
CCOC(=O)CSc1ccccn1	-2.85% (inactive)
CCC(CC)c1nnc(NC(=O)C2=COCCO2)s1	2.79% (inactive)
CC1CCCCN1C(=S)NCc1ccccc1 (stereo not given)	-1.5% (inactive)
Cc1cccc(-c2nc(Nc3ccc(O)cc3)c3ccccc3n2)c1	6.09% (inactive)
CCn1c(Cc2ccc(OC)cc2)nnc1SCC(=O)Nc1ccc(N2CCOCC2)cc1	39.5% (inactive)
Cc1ccc(NC(=O)c2ccc(Cl)nc2)cc1S(=O)(=O)N1CCOCC1	-4.04% (inactive)
CCOc1cccc(/C=N/N2C(=O)CSC2=S)c1O	92.9% (active)
Cc1nn(C)c(C)c1Sc1ccccc1N	99.2% (active)
COc1ccc(F)cc1C(=O)COC(=O)c1n[nH]c(=O)c2ccccc12	-1.76% (inactive)
O=C1C=C(c2ccccc2)CCC1	0.158% (inactive)
CC(NC(=O)c1ccccc1F)c1cccc2ccccc12 (stereo not given)	-16.5% (inactive)
Cc1ccc(NC(=O)CSc2nc(=O)n(CCN(C)C)c3c2CCCC3)c(C)c1	5.62% (inactive)
O=C1N[C@H](Cc2c[nH]c3ccccc23)COC(=O)[C@H](Cc2ccc(F)cc2)C/C=C\C[C@H]1CC(=O)N(CCO)Cc1ccccc1	-0.125% (inactive)
O=C(CNC(=O)C12CC3CC(CC(C3)C1)C2)OCC(=O)N1CCCCC1	-2.51% (inactive)
COc1ccc(C(CNC(=O)c2ccc(NS(=O)(=O)c3ccc(F)c(C)c3)cc2)N(C)C)cc1 (stereo not given)	-5.64% (inactive)
O=C(Nc1ccc(F)c([N+](=O)[O-])c1)C1CCCO1 (stereo not given)	-26.1% (inactive)
CC(=O)Nc1ccc(NC(=O)COC(=O)c2ccccc2C(=O)c2ccccc2)cc1	0.353% (inactive)
COc1ccc(C)cc1NC(=O)c1cc(-c2ccccc2)nc2c1cnn2C(C)C	-1.17% (inactive)
Cc1ccccc1N1CCN(CCCOc2ccc3c(C)cc(=O)oc3c2)CC1	-0.584% (inactive)
CCN(CC(=O)NC(C)C)C(=O)c1cc(S(=O)(=O)N2CCCCC2)ccc1N1CCCCC1	-1.75% (inactive)
COc1ccc(N=Nc2ccc(O)c(P(=O)(c3ccccc3)c3ccccc3)c2)cc1	-4.29% (inactive)
Cc1nonc1C(=O)N/N=C/c1ccc(O)cc1	99.2% (active)

SMILES	inhibition
Oc1c(C(c2cccs2)N2CCN(c3ccc(F)cc3)CC2)sc2ncnn12 (stereo not given)	95.5% (active)
CCOc1cc(-c2cc(-c3ccc(OC)cc3)nc(N)c2C#N)ccc1O	41.9% (inactive)
CN(CC(=O)NC1CCCC1)S(=O)(=O)c1cnc[nH]1	-4.3% (inactive)
C=CC[C@@H](CC(=O)N[C@H](CO)Cc1ccccc1)C(=O)N[C@H](C)COC(=O)[C@@H](CC=C)Cc1ccc(F)cc1	2.31% (inactive)
CSC1=NCCN1C(=O)Cc1cccc2ccccc12	-43.6% (inactive)
CCN(C(=O)CSc1nc2ccccc2n1CC)C1CCS(=O)(=O)C1 (stereo not given)	9.23% (inactive)
COc1ccc(C(=O)O)cc1S(=O)(=O)NC1CCN(Cc2ccccc2)CC1	-0.811% (inactive)
O=C(O)c1ccc(Cn2c(=S)[nH]c3cc(Cl)ccc3c2=O)cc1	94.9% (active)
O=C(CNS(=O)(=O)c1ccc2c(c1)OCCCO2)N1CCN(c2ccc(F)cc2)CC1	3.71% (inactive)
CCOc1cc(/C=C2\SC(N3CCCC(C)C3)=NC2=O)ccc1O (stereo not given)	98% (active)
COc1c(F)c(F)c(C(=O)O)c(Nc2ccccc2C)c1F	18.5% (inactive)
O=C(COC(=O)C1(c2ccc(F)cc2)CCCC1)N1CCNC1=O	1.5% (inactive)
O=C(c1cc2ccccc2o1)N1CCN(S(=O)(=O)c2ccc(Cl)s2)CC1	-0.962% (inactive)
COc1ccc(NC(=O)Nc2ccc3c(c2)C(=O)N([C@H](C)CO)C[C@H](C)[C@@H](CN(C)C(=O)Nc2ccc4c(c2)OCO4)O3)cc1	-7.46% (inactive)
CCOC(=O)c1sc(=NC(=O)c2ccc(Br)cc2)n(C)c1C	-3.96% (inactive)
O=c1oc2ccccc2cc1-c1csc(Nc2ccc(O)cc2)n1	32.6% (inactive)
CN(C)C(=O)c1ccc(NC(=O)COC(=O)c2cc3c(s2)CCCCC3)cc1	-2.4% (inactive)
COc1ccc(S(=O)(=O)N2CCN(CC(=O)NCC3(N4CCOCC4)CCCCC3)CC2)cc1	-0.676% (inactive)
CC(C)CC1(C)NC(=O)N(CC(=O)Nc2ccc3c(c2)OCCO3)C1=O (stereo not given)	4.51% (inactive)
O=C(c1cc(-c2ccc(F)cc2)on1)N1CCN(c2ccc(F)cc2)CC1	1.89% (inactive)
N#Cc1cccc(Nc2c3c(nc4ccccc24)CCCC3)c1	-9.75% (inactive)
